CYP2C19 inh = blocks human cytochrome P450 2C19. P33261. CYP2C19 Supersomes, luciferin-H EGE luminescence, 30 min. inhibition, % at 5 µM. 21% of 96,000 active;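 active = CYP2C19 inhibition above a set limit at 5 µM in the primary screen, cut at about 50% in these data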
sEH inhibitor = blocks human soluble epoxide hydrolase activity. P34913. recombinant human sEH enzymatic activity assay. inhibition, % at 2 µM. 0.34% of 91,000 active. AID 707; in the data active = inhibition above about 80%
sEH activator = activators of human soluble epoxide hydrolase. P34913. purified human sEH enzymatic activity, activator screen. activation, % at 2 µM. 0.04% of 91,000 active; in the data active = activation above about 37%
CYP2C19 activ = cytochrome P450 2C19 (human) activation; 96,000 tested, under 10 active; recombinant CYP2C19, luciferin-H EGE luminescence; hits give high values; 0 = fully inhibited enzyme, 1 = untreated enzyme; P33261; activation factor at 5 µM;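 active = activation factor of at least 2 at 5 µM in the primary screen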
CYP2C9 activ = CYP2C9 (human) activation. recombinant CYP2C9, luciferin-H conversion, luminescence; hits give high values; factor 1 = untreated enzyme, 0 = blocked. activation factor at 5 µM. 1.4% of 96,000 active. AID 1024;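 active = activation factor of 2 or more for CYP2C9 at a 5 µM dose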
Target sequence (P11712 whole entry, looked up): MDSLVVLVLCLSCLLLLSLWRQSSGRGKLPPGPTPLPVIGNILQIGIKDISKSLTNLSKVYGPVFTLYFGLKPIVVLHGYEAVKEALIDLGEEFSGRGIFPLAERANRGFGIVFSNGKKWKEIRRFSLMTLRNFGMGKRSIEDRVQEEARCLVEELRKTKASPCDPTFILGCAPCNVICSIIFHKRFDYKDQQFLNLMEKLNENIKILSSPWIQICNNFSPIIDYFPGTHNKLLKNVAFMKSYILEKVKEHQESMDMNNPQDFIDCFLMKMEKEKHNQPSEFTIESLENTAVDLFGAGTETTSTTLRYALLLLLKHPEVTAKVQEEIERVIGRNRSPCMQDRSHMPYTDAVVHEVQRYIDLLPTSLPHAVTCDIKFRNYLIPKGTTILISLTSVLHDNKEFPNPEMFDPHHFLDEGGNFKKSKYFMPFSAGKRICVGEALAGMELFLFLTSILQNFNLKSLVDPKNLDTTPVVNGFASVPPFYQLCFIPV
CYP2C9 inhib = blocks human cytochrome P450 2C9; P11712; CYP2C9 Supersomes, luciferin-H conversion, luminescence; inhibition, % at 5 µM; 20% of 96,000 active;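 active = blocking of liver enzyme CYP2C9 beyond about 50% at 5 µM, limit read from the data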
Large screens that a line does not name were inactive. An excerpt weighted towards active compounds, which were near 27% of everything screened.

COc1ccc(C2CC(=O)N3CN(c4ccccc4F)CSC3=C2C#N)cc1OC (configuration not stated)	CYP2C9 inhib 84
CC(C)(C)NC(=O)NC(=O)COC(=O)c1ccco1	none (no result: sEH inhibitor, sEH activator)
CCN(c1cccc(C)c1)c1nc2ccsc2c(=O)s1	CYP2C19 inh 65.4, CYP2C9 inhib 86.7
O=C(NCc1cccnc1)c1noc2c1CCCC2	CYP2C19 inh 66.8 (no result: sEH inhibitor, sEH activator)
COC(=O)[C@H](Cc1ccccc1)NC(=O)N1CCN(Cc2ccccc2)CC1	none
O=C1N2CCSC2=NC1(Nc1nccs1)C(F)(F)F (configuration not stated)	none
Cc1cc2c3c(ccc(C)c3n1)N=CN2c1ccccc1	CYP2C9 inhib 56.1
CCCCC1(C)OC(=O)C(=Cc2ccc(N(C)C)cc2)C(=O)O1 (configuration not stated)	none
CC(C)c1[nH]nc2c1C(Cc1ccccc1)C(C#N)=C(N)O2 (configuration not stated)	CYP2C19 inh 95, CYP2C9 inhib 57
O=C(O)c1cc(-c2ccccn2)n[nH]1	none
COc1cccc(N2CCN(c3c4c(nc5ncnn35)CCC4)CC2)c1	none
CCn1c(NC(=O)Nc2ccccc2OC)nc2ccccc21	none (no result: sEH inhibitor, sEH activator)
O=C(CCN1C(=O)c2ccccc2C1=O)Nc1ccccc1C(=O)N1CCOCC1	none
CCCc1nnc(NC(=O)CCC(=O)Nc2ccc(F)cc2)s1	none
COc1ccccc1C1C(C#N)=C(N)Oc2cc(C)n(CCCn3ccnc3)c(=O)c21 (configuration not stated)	CYP2C19 inh 90, CYP2C9 inhib 100
CC(C)c1noc2ncc(C(=O)c3cc(Cl)cc(Cl)c3O)cc12	CYP2C19 inh 81, CYP2C9 inhib 100
Cc1ccccc1S(=O)(=O)c1c(C)cc(-c2ccccc2)[nH]c1=O	none
Cc1ccc(C)c(S(=O)(=O)N2CCN(CC(=O)Nc3ccc4c(c3)OCCO4)CC2)c1	CYP2C19 inh 85
N#CC1=C(SCc2ccccc2)NC(=O)CC1c1ccc(O)cc1 (configuration not stated)	CYP2C19 inh 65, CYP2C9 inhib 53
Cc1ccc(N2C(=O)CC2(C#N)c2ccc(OCc3ccccc3)cc2)cc1 (configuration not stated)	CYP2C9 inhib 62
CCc1ccccc1NC(=O)CSc1nc2c(c(-c3ccco3)c1C#N)CCCC2	CYP2C19 inh 87.5
Cc1cc(N2CCOCC2)c(F)cc1C(=O)c1ccccc1	CYP2C19 inh 59
CC1(c2cccs2)CC(c2cccs2)=C(C#N)C(=O)N1 (configuration not stated)	CYP2C19 inh 79.2
CC(C)(C)c1nc2ccccc2c2nnc(SCC(=O)NCc3ccco3)n12	none
COc1ccc(Cl)cc1NC(=O)C(C)N1CCN(C/C=C/c2ccccc2)CC1 (configuration not stated)	CYP2C19 inh 97.3, CYP2C9 inhib 91.4
CC(C)c1ccccc1OCCCCCNCCO	CYP2C19 inh 59.2
Cn1nc(C(F)(F)F)c2cc(NC(=O)OCc3ccc(C(C)(C)C)cc3)sc21	CYP2C9 inhib 51.7
Cc1ccc(NC(=O)CN(C)S(=O)(=O)c2cccs2)cc1C	CYP2C19 inh 79
O=[N+]([O-])c1ccc(-n2nncc2-c2ccc(Cl)cc2)cc1	CYP2C19 inh 90, CYP2C9 inhib 54
O=C(Nc1cccc(Cl)c1)N(CCN1CCOCC1)Cc1cccc(Cl)c1	CYP2C19 inh 84.6, CYP2C9 inhib 94.3
CCN(CC)S(=O)(=O)c1cc(Br)ccc1OC	CYP2C19 inh 97.5, CYP2C9 activ 2.5 (no result: sEH inhibitor, sEH activator)
CN1C(=O)CC(N2CCC(c3nc4ccccc4[nH]3)CC2)C1=O (configuration not stated)	none
O=C(CSc1nc2ccncc2[nH]1)Nc1ccccc1C(F)(F)F	CYP2C19 inh 60 (no result: sEH inhibitor, sEH activator)
Cc1cc(C)nc(/N=C/c2c(O)n(C)c(=O)n(C)c2=O)n1	none (no result: sEH inhibitor, sEH activator)
Cn1cc(S(=O)(=O)CC(=O)Nc2ccc3c(c2)OCO3)c2ccccc21	none (no result: CYP2C19 inh, CYP2C19 activ, CYP2C9 activ, CYP2C9 inhib)
CC1=C(C(=O)NCCCOC(C)C)C2(CCC(C)CC2)OC1=O (configuration not stated)	CYP2C19 inh 63.8 (no result: sEH inhibitor, sEH activator)
CCOC(=O)c1cc2c(C(F)(F)F)cc(-c3cccnc3)nc2o1	none
CCCSC1=C(C#N)C(c2cccs2)C(C(=O)Nc2ccccc2)=C(C)N1 (configuration not stated)	none (no result: CYP2C19 inh, CYP2C19 activ, CYP2C9 activ, CYP2C9 inhib)

Bioassay records from PubChem BioAssay.
